From PubChem BioAssay (NCI)
Compounds without any hit were thinned out: in the full panel of roughly 79,000, 15% have a hit. A number with no mark means an inactive call. Calls of active or inactive are those of the source. No stated cut-off is given here; in the data, active means growth inhibition above about 70%; inactive means the rest.

Tests used:
[1] = NCI Yeast Anticancer Drug Screen. Data for the rad50 strain (AID 155);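 further: 0% = growth of vehicle-only cultures of the same strain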; conditions: S. cerevisiae rad50 strain growth inhibition, active compounds read high
Outline: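 Cells are treated with compound, grown, and their growth is then scored against vehicle-only cultures of the same repair-deficient yeast strain.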

[2] = NCI Yeast Anticancer Drug Screen. Data for the mec2-1 strain (AID 157); conditions: S. cerevisiae mec2-1 strain, active compounds read high
Outline: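 Readout is yeast growth inhibition, normalised to vehicle-treated controls, in the mec2-1 strain exposed to compound.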

[3] = NCI Yeast Anticancer Drug Screen. Data for the sgs1 mgt1 strain (AID 161);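 further: 0% = growth of cultures given vehicle only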; conditions: S. cerevisiae sgs1 mgt1 strain, active compounds read high
Outline: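 Percent growth inhibition was derived by comparing compound-exposed mutant yeast with vehicle-exposed cultures. The strain carries alterations in DNA damage repair.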

[4] = NCI Yeast Anticancer Drug Screen. Data for the cln2 rad14 strain (AID 165);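 further: 0% = growth equal to vehicle treated cultures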; conditions: S. cerevisiae cln2 rad14 strain, active compounds read high
Outline: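 Relative to vehicle controls, growth inhibition of compound-treated cln2 rad14 yeast was recorded.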

[5] = NCI Yeast Anticancer Drug Screen. Data for the bub3 strain (AID 167); conditions: S. cerevisiae bub3 mutant strain, active compounds read high
Outline: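 Part of a panel of yeast mutants defective in DNA damage repair or cell cycle regulation. Each strain is grown with compound, and inhibition is calculated relative to solvent-treated cultures.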

[6] = NCI Yeast Anticancer Drug Screen. Data for the mlh1 rad18 strain (AID 175); conditions: S. cerevisiae mlh1 rad18 strain growth inhibition, active compounds read high
Outline: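 Test agents were incubated with a yeast strain of defined genotype (DNA damage repair defect). Inhibition of growth was derived by comparison with vehicle-exposed cultures.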

[7] = at 5.0 µM (retest, dose inferred, filed as 0.5)
[8] = at 50.0 µM (retest, dose inferred, filed as 5.0)

O=C(CCBr)NC(=O)Oc1cccc2ccccc12
growth inhibition [1, 7]: 1% | growth inhibition [1, 8]: 17% | growth inhibition ([1]; at 50.0 µM): 87.2% (active) | growth inhibition [2, 7]: 1% | growth inhibition [2, 8]: 29% | growth inhibition ([2]; at 50.0 µM): 97.2% (active) | growth inhibition [3, 7]: 5% | growth inhibition [3, 8]: 55% | growth inhibition ([3]; at 50.0 µM): 91.3% (active) | growth inhibition [4, 7]: 4% | growth inhibition [4, 8]: 11% | growth inhibition ([4]; at 50.0 µM): 28.1% | growth inhibition [5, 7]: -8% | growth inhibition [5, 8]: 18% | growth inhibition ([5]; at 50.0 µM): 85.6% (active) | growth inhibition [6, 7]: 2% | growth inhibition [6, 8]: 65% | growth inhibition ([6]; at 50.0 µM): 95.3% (active)

Nc1ccc2c(c1)[nH]c(=O)c1cc(Cl)c(Cl)cc12
growth inhibition [1, 7]: 87% (active) | growth inhibition [1, 8]: 94% (active) | growth inhibition ([1]; at 50.0 µM): 96.3% (active) | growth inhibition [2, 7]: 27% | growth inhibition [2, 8]: 60% | growth inhibition ([2]; at 50.0 µM): 40.4% | growth inhibition [3, 7]: 49% | growth inhibition [3, 8]: 70% (active) | growth inhibition ([3]; at 50.0 µM): 78.2% (active) | growth inhibition [4, 7]: 63% | growth inhibition [4, 8]: 77% (active) | growth inhibition ([4]; at 50.0 µM): 13.1% | growth inhibition [5, 7]: -1% | growth inhibition [5, 8]: 84% (active) | growth inhibition ([5]; at 50.0 µM): 9.65% | growth inhibition [6, 7]: 53% | growth inhibition [6, 8]: 85% (active) | growth inhibition ([6]; at 50.0 µM): 92.9% (active)

CC(C)(C)OC(=O)CSC#N
growth inhibition [1, 7]: 11% | growth inhibition [1, 8]: 93% (active) | growth inhibition ([1]; at 50.0 µM): 67.3% | growth inhibition [2, 7]: 16% | growth inhibition [2, 8]: 95% (active) | growth inhibition ([2]; at 50.0 µM): 66.2% | growth inhibition [3, 7]: 9% | growth inhibition [3, 8]: 96% (active) | growth inhibition ([3]; at 50.0 µM): 90.5% (active) | growth inhibition [4, 7]: 8% | growth inhibition [4, 8]: 39% | growth inhibition ([4]; at 50.0 µM): 3.75% | growth inhibition [5, 7]: 12% | growth inhibition [5, 8]: 94% (active) | growth inhibition ([5]; at 50.0 µM): 69.2% | growth inhibition [6, 7]: 15% | growth inhibition [6, 8]: 92% (active) | growth inhibition ([6]; at 50.0 µM): 55.5%

CCCCCCCCCCn1cc[nH]c1=S
growth inhibition [1, 7]: 47% | growth inhibition [1, 8]: 99% (active) | growth inhibition ([1]; at 50.0 µM): 99% (active) | growth inhibition [2, 7]: 47% | growth inhibition [2, 8]: 99% (active) | growth inhibition ([2]; at 50.0 µM): 99.2% (active) | growth inhibition [3, 7]: 72% (active) | growth inhibition [3, 8]: 99% (active) | growth inhibition ([3]; at 50.0 µM): 99.3% (active) | growth inhibition [4, 7]: 18% | growth inhibition [4, 8]: 99% (active) | growth inhibition ([4]; at 50.0 µM): 98.8% (active) | growth inhibition [5, 7]: 72% (active) | growth inhibition [5, 8]: 99% (active) | growth inhibition ([5]; at 50.0 µM): 99.2% (active) | growth inhibition [6, 7]: 59% | growth inhibition [6, 8]: 98% (active) | growth inhibition ([6]; at 50.0 µM): 99.3% (active)

COC(=O)C(CBr)CBr
growth inhibition [1, 7]: 25% | growth inhibition [1, 8]: 100% (active) | growth inhibition ([1]; at 50.0 µM): -20.9% | growth inhibition [2, 7]: 34% | growth inhibition [2, 8]: 99% (active) | growth inhibition ([2]; at 50.0 µM): 9.55% | growth inhibition [3, 7]: 22% | growth inhibition [3, 8]: 98% (active) | growth inhibition ([3]; at 50.0 µM): -5.25% | growth inhibition [4, 7]: 21% | growth inhibition [4, 8]: 99% (active) | growth inhibition ([4]; at 50.0 µM): 10.7% | growth inhibition [5, 7]: 47% | growth inhibition [5, 8]: 100% (active) | growth inhibition ([5]; at 50.0 µM): 5.8% | growth inhibition [6, 7]: 39% | growth inhibition [6, 8]: 99% (active) | growth inhibition ([6]; at 50.0 µM): -14.7%

CCCCCCCCC(N)CCCCCCCC
growth inhibition [1, 7]: 99% (active) | growth inhibition [1, 8]: 98% (active) | growth inhibition ([1]; at 50.0 µM): 99% (active) | growth inhibition [2, 7]: 100% (active) | growth inhibition [2, 8]: 99% (active) | growth inhibition ([2]; at 50.0 µM): 99% (active) | growth inhibition [3, 7]: 99% (active) | growth inhibition [3, 8]: 99% (active) | growth inhibition ([3]; at 50.0 µM): 46% | growth inhibition [4, 7]: 96% (active) | growth inhibition [4, 8]: 99% (active) | growth inhibition ([4]; at 50.0 µM): 98.8% (active) | growth inhibition [5, 7]: 99% (active) | growth inhibition [5, 8]: 98% (active) | growth inhibition ([5]; at 50.0 µM): 99.2% (active) | growth inhibition [6, 7]: 99% (active) | growth inhibition [6, 8]: 98% (active) | growth inhibition ([6]; at 50.0 µM): 99.5% (active)

O=C(c1ccc(Br)cc1)C1OC12C(=O)Nc1ccccc12 (stereo not given)
growth inhibition [1, 7]: 46% | growth inhibition [1, 8]: 99% (active) | growth inhibition ([1]; at 50.0 µM): 99.7% (active) | growth inhibition [2, 7]: 99% (active) | growth inhibition [2, 8]: 99% (active) | growth inhibition ([2]; at 50.0 µM): 99.7% (active) | growth inhibition [3, 7]: 84% (active) | growth inhibition [3, 8]: 100% (active) | growth inhibition ([3]; at 50.0 µM): 99.7% (active) | growth inhibition [4, 7]: 49% | growth inhibition [4, 8]: 99% (active) | growth inhibition ([4]; at 50.0 µM): 99.1% (active) | growth inhibition [5, 7]: 99% (active) | growth inhibition [5, 8]: 99% (active) | growth inhibition ([5]; at 50.0 µM): 99.6% (active) | growth inhibition [6, 7]: 99% (active) | growth inhibition [6, 8]: 99% (active) | growth inhibition ([6]; at 50.0 µM): 99.5% (active)

O=C(CCCCCCCCCCc1ccccc1)c1c(O)cccc1O
growth inhibition [1, 7]: 37% | growth inhibition [1, 8]: 96% (active) | growth inhibition ([1]; at 50.0 µM): 82.7% (active) | growth inhibition [2, 7]: 29% | growth inhibition [2, 8]: 97% (active) | growth inhibition ([2]; at 50.0 µM): 89% (active) | growth inhibition [3, 7]: 45% | growth inhibition [3, 8]: 97% (active) | growth inhibition ([3]; at 50.0 µM): 87.2% (active) | growth inhibition [4, 7]: 24% | growth inhibition [4, 8]: 95% (active) | growth inhibition ([4]; at 50.0 µM): 83.3% (active) | growth inhibition [5, 7]: 41% | growth inhibition [5, 8]: 97% (active) | growth inhibition ([5]; at 50.0 µM): 85.4% (active) | growth inhibition [6, 7]: 39% | growth inhibition [6, 8]: 95% (active) | growth inhibition ([6]; at 50.0 µM): 79.3% (active)

CSc1nc(SC)c2cn(Cc3ccccc3)nc2n1
growth inhibition [1, 7]: -2% | growth inhibition [1, 8]: 94% (active) | growth inhibition ([1]; at 50.0 µM): 55.5% | growth inhibition [2, 7]: -3% | growth inhibition [2, 8]: 95% (active) | growth inhibition ([2]; at 50.0 µM): 52.1% | growth inhibition [3, 7]: -5% | growth inhibition [3, 8]: 97% (active) | growth inhibition ([3]; at 50.0 µM): 80.7% (active) | growth inhibition [4, 7]: -8% | growth inhibition [4, 8]: 85% (active) | growth inhibition ([4]; at 50.0 µM): 26.2% | growth inhibition [5, 7]: 4% | growth inhibition [5, 8]: 92% (active) | growth inhibition ([5]; at 50.0 µM): 42.8% | growth inhibition [6, 7]: -2% | growth inhibition [6, 8]: 95% (active) | growth inhibition ([6]; at 50.0 µM): 63.8%

COC1OC2COC(c3ccccc3)OC2C(NC(=S)SCc2ccccc2)C1O (stereo not given)
growth inhibition [1, 7]: -3% | growth inhibition [1, 8]: 98% (active) | growth inhibition ([1]; at 50.0 µM): 99.4% (active) | growth inhibition [2, 7]: 0% | growth inhibition [2, 8]: 98% (active) | growth inhibition ([2]; at 50.0 µM): 99.3% (active) | growth inhibition [3, 7]: -1% | growth inhibition [3, 8]: 98% (active) | growth inhibition ([3]; at 50.0 µM): 99.5% (active) | growth inhibition [4, 7]: 3% | growth inhibition [4, 8]: 98% (active) | growth inhibition ([4]; at 50.0 µM): 99.5% (active) | growth inhibition [5, 7]: 0% | growth inhibition [5, 8]: 99% (active) | growth inhibition ([5]; at 50.0 µM): 99.2% (active) | growth inhibition [6, 7]: 7% | growth inhibition [6, 8]: 98% (active) | growth inhibition ([6]; at 50.0 µM): 99% (active)
